Article PMC4552634, “A New Set of Chemical Starting Points with Plasmodium falciparum Transmission-Blocking Potential for Antimalarial Drug Discovery” (PLoS ONE, 2015)
The whole screen tested about 13,000 compounds, of which about 3,200 (25%) showed an effect of 50% or more. The list shows a part of the results.

tested on: P. falciparum stage V gametocytes; design: BacTiter-Glo ATP luminescence viability of purified stage V gametocytes in 384-well plates, per cent inhibition versus DMSO; conditions: 48 h, 5 µM; inhibitor

Row | Compound | % Inhibition [%]
1 | Cc1ccc(CN2CCC(C(=O)Nc3ccc(-c4cc5ccccc5[nH]4)cc3)CC2)o1 [TCMDC-124634] | -0.9664
2 | CC(=O)N1CCN(c2ccc(NC(=O)c3oc(-c4ccccc4)nc3C(F)(F)F)cn2)CC1 [TCMDC-135142] | -12.47
3 | CCCCOc1c(CNCCCCCCNCc2ccc3ccccc3c2OCCCC)ccc2ccccc12 [TCMDC-137975] | 107.4
4 | CC(=O)Nc1ccc(S(=O)(=O)N2CCN(c3nc(NC4CCCC4)c4ccccc4n3)CC2)cc1 [TCMDC-123869] | 2.309
5 | Cc1ccc2nc(Cl)c3cc(C(=O)NCCCN4CCCC4)sc3c2c1 [TCMDC-125000] | 29.06
6 | O=C(Nc1ccc(OC2CCN(Cc3ccccc3)C2)c(Cl)c1)c1ccc(F)cc1 (centres unmarked) [TCMDC-133972] | 8.518
7 | Cc1cc(Cc2ccc(S(=O)(=O)c3cc4c(cc3O)CCN(C)CC4)cc2)ccc1Cl [TCMDC-135485] | 17.27
8 | Cc1[nH]c(C)c(-c2ccc(Oc3ccc([S+](C)[O-])cc3)cc2)c(=O)c1Br (centres unmarked) [TCMDC-137400] | 34.54
9 | CCCCCCCCOc1ccc(N2C(N)=NC(N)=NC2(C)C)cc1 [TCMDC-137707] | -8.138
10 | CN(C(=O)Cc1ccc(Cl)cc1)C1CCN(CCCCCNC(=O)/C=C/c2ccc(Cl)c(Cl)c2)CC1 [TCMDC-139988] | -15.24
11 | COc1ccc2c(c1CNCCCCCCNCc1c(OC)ccc3c1CCCC3)CCCC2 [TCMDC-137817] | 117.4
12 | O=C(Nc1cccc(C(F)(F)F)c1)N1CCOC(CCN2CCC(c3ccccc3)CC2)(c2ccc(Cl)c(Cl)c2)C1 (centres unmarked) [TCMDC-135345] | -74.75
13 | O=C(NC1CCN(Cc2ccccc2)CC1)c1ccc(-c2nc3cc(Cl)c(F)cc3[nH]2)s1 [TCMDC-140100] | 2.226
14 | O=C(NCC1CC1)C1Cc2c([nH]c3ccc(Br)cc23)C2(CCN(CCc3ccccc3)CC2)N1 (stereo not drawn) [TCMDC-141180] | -28.21
15 | C[C@H](Cc1ccc(OCCCCCCOc2ccc(C[C@@H](C)NC(=O)[C@H](O)c3cccc(Cl)c3)cc2)cc1)NC[C@H](O)c1cccc(Cl)c1 [TCMDC-131571] | -3.505
16 | Cc1nnc(Sc2ncnc3scc(-c4ccc(F)cc4)c23)s1 [TCMDC-125239] | 77.07
17 | O=S(=O)(NCCN1CCCC1)c1cccc(-c2cccc(CNCc3ccccc3)c2)c1 [TCMDC-132226] | 104
18 | O=C(Nc1ccc(Cl)c(Cl)c1)Nc1ccccc1N1CCNCC1 [TCMDC-133727] | 92.01
19 | NC1=NC(CCc2ccccc2)N(c2ccc(Cl)cc2)C(N)=N1 (stereo not drawn) [TCMDC-131290] | 6.603
20 | CCN1CCc2c1cc(C(=O)N[C@@H](Cc1ccccc1)[C@H](O)CNC(C)(C)c1cccc(C(F)(F)F)c1)cc2N1CCCCS1(=O)=O [TCMDC-135451] | 62.24
21 | OC1CCN(c2cc(-c3ccccn3)nc(-c3ccccn3)n2)CC1 [TCMDC-123786] | 41.56
22 | CN1CCN(c2ccnc3ccc(NC(=O)Nc4c(Cl)cccc4Cl)cc23)CC1 [TCMDC-139352] | -27.77
23 | CC1(C)N=C(N)N=C(N)N1c1ccc(Br)cc1 [TCMDC-123959] | 18.18

Row | Compound | % Inhibition [%]
24 | NC(N)=NN=CC(=O)Nc1ccc(Cl)c(C(F)(F)F)c1 [TCMDC-137561] | 9.011
25 | C=C[C@H]1CN(CCCCCCC)CC[C@H]1C[C@@H](Cc1ccnc2ccc(OC)cc12)OC(=O)[C@](OC)(c1ccccc1)C(F)(F)F [TCMDC-139560] | 78.38
26 | N#Cc1ccc2c(c1)CN(C1CCC(NC(=O)/C=C/c3cc(C(F)(F)F)cc(C(F)(F)F)c3)CC1)CCC2 (stereo not drawn) [TCMDC-133502] | -43.57
27 | CC(C)[C@H](NC(=O)c1ccc(O)c(-c2cccc(C(F)(F)F)c2)c1)C(=O)NCCN1CCCCC1 [TCMDC-140815] | 44.47
28 | CN1CCC(Oc2ccc(CN3CC[C@H](NC(=O)c4ccc(Cl)c(Cl)c4)C3)c3ccccc23)C1 (some centres unmarked) [TCMDC-140271] | 51.75
29 | COc1ccccc1OCCN(CC(O)COc1cccc2[nH]c3ccccc3c12)CC(O)COc1cccc2[nH]c3ccccc3c12 (centres unmarked) [TCMDC-141980] | -17.57
30 | CCN(CC)CCN(Cc1ccc(-c2ccc(C(F)(F)F)cc2)cc1)C(=O)c1c[nH]c2ccc(Br)cc12 [TCMDC-141557] | 106.7
31 | CO/C(=C\C=C\c1cc2cc(Cl)c(Cl)cc2[nH]1)C(=O)NCCCN1CCCC[C@H]1C [TCMDC-139058] | 98.53
32 | CCN(CC)CCN(Cc1ccc(-c2ccc(C(F)(F)F)cc2)cc1)C(=O)Cn1c(CCc2cc(F)c(F)cc2F)nc(=O)c2ccccc21 [TCMDC-140949] | 56.5
33 | Cc1ccc(Cc2c(C)nc3nc(N)nc(N)c3c2C)cc1 [TCMDC-137657] | -7.172
34 | CC1CC(NCCCNc2cc(=O)c3ccccc3[nH]2)c2c1cc(Cl)c(Cl)c2Cl (stereo not drawn) [TCMDC-139480] | -50.98
35 | O=C(/C=C/c1ccc(Cl)c(Cl)c1)NCCCCCN1CCC(NC(=S)Nc2ccc(Cl)c(Cl)c2)CC1 [TCMDC-135903] | -7.54
36 | O=C(Nc1ccc(Br)cc1)N(CCN1CCOCC1)CC(O)COCc1ccc(F)cc1 (centres unmarked) [TCMDC-141489] | 29.66
37 | Cc1cccc(Nc2nc(N)c3ccccc3n2)c1.Cl [TCMDC-123639] | -2.53
38 | Cc1cc(CN2CC[C@H](NC(=O)c3ccc(Cl)c(Cl)c3)C2)ccc1OC1CCN(C)C1 (some centres unmarked) [TCMDC-140281] | 32.63
39 | CC(C)N(Cc1cnc2nc(N)nc(N)c2n1)c1ccc(Cl)c(Cl)c1 [TCMDC-137675] | 8.837
40 | C=C[C@H]1CN2CC[C@H]1C[C@H]2[C@H](O)c1cc(-c2ccc(Cl)cc2)nc2ccc(OC)cc12 [TCMDC-139009] | 109.5
41 | O=C(CN1CCCC1)Nc1cccc(C(=O)Nc2cccc(C(F)(F)F)c2)c1 [TCMDC-124512] | 78.8
42 | Clc1ccc(-c2ccc(CNCCCN3CCCC3)cc2)cc1 [TCMDC-140148] | 75.83
43 | CCCc1cc(Cc2cnc(N)nc2N)cc(CCC)c1OC [TCMDC-137694] | -10.37
44 | Cc1nnsc1C(=O)Nc1ccc(-c2cccc(-c3nc4c(C)cccc4[nH]3)c2)cc1 [TCMDC-137087] | 78.56
45 | CCn1c(=O)c(C(=O)Nc2cc(Cl)c(OC)cc2OC)nc2ccccc21 [TCMDC-125064] | -72.41
46 | CC(C)(C(=O)Nc1ccc(C2CCC(NCC3CC3)CC2)c(Cl)c1)c1ccc(C(F)(F)F)cc1 (centres unmarked) [TCMDC-134642] | 92.31

Row | Compound | % Inhibition [%]
47 | NC(=O)c1ccccc1OCC(=O)Nc1cccc(-c2ccc(-c3nc4ccc(C(F)(F)F)cc4[nH]3)cc2)c1 [TCMDC-132132] | -3.438
48 | CN(C)CCCc1cc(NC(=O)Nc2cccc(Cl)c2Cl)ccc1I [TCMDC-139132] | -49.28
49 | COc1ccc(CCNCCCCCCNCCc2ccc(Cl)cc2)c(Cl)c1OC [TCMDC-131272] | 114.1
50 | Nc1nc(N)c2cc3ccc(OCc4ccccc4)cc3nc2n1 [TCMDC-137967] | 109.1
51 | COC(=O)c1cccc(C#CCCOCCCCCCNC[C@H](O)c2cc(Cl)c(N)c(Cl)c2)c1 [TCMDC-138515] | 25.12
52 | Fc1ccc(-c2cc(NCCCn3ccnc3)nc(-c3cccnc3)n2)cc1 [TCMDC-123785] | 9.204
53 | Cc1cc2nc(-c3ccc(C(=O)NCc4cccc(C(F)(F)F)c4)cc3)[nH]c2cc1C [TCMDC-140431] | -14.71
54 | COc1cc(NCCCNCc2cn(S(=O)(=O)c3ccccc3)c3ccccc23)nc2ccccc12 [TCMDC-140214] | 73.5
55 | Cc1c(CNCCN2CCCCC2)c(C(=O)O)c(C)n1Cc1ccc(Cl)cc1 [TCMDC-125269] | 31.51
56 | Cc1ccccc1C1CCN(C2CCC(NC(=O)/C=C/c3c[nH]c4ccccc34)CC2)CC1 (centres unmarked) [TCMDC-134103] | -47.56
57 | O=c1cc(NCCC(CNCc2cc3ccccc3o2)NCc2cc(Br)cc(Br)c2)[nH]c2ccccc12 (centres unmarked) [TCMDC-140345] | 70.19
58 | N[C@@H](CCN1CCC(c2cccc(O)c2)CC1)Cc1ccc(F)c(F)c1 [TCMDC-132126] | -7.47
59 | Cc1cc(N[C@@H](CC(C)C)C(=O)NCCOc2ccccc2)nc(NCCc2ccccc2)n1 [TCMDC-134871] | 94.75
60 | CC1c2cccc(O)c2CCN1CCc1ccc(Cl)c(Cl)c1 (centres unmarked) [TCMDC-138976] | -24.59
61 | Cc1noc(C)c1CN1Cc2ccccc2OC2(CCN(Cc3c[nH]c4cnccc34)CC2)C1 [TCMDC-133381] | 19.56
62 | Fc1ccc(COc2ccc(Nc3ncnc4ccc(I)cc34)cc2Cl)cc1 [TCMDC-138628] | -1.956
63 | Fc1ccc2nc(-c3ccc(-c4cccc(CN5CCN(c6ccncc6)CC5)c4)cc3)[nH]c2c1 [TCMDC-133822] | -6.554
64 | CS(=O)(=O)NCCCNCc1cccc(-c2ccc(-c3nc4ccc(C(F)(F)F)cc4[nH]3)cc2)c1 [TCMDC-133079] | -16.43
65 | CN1CCN(CCCNCc2cccc(Nc3nccc(Nc4ccc(Oc5ccccc5)cc4)n3)c2)CC1 [TCMDC-138616] | 109.5
66 | COc1ccc2nccc([C@@H](O)CN3CCC(NCc4[nH]c5ccccc5c4F)CC3)c2c1 [TCMDC-141052] | 4.499
67 | O=S(=O)(c1ccccc1OC(F)(F)F)C1CC2CCC(C1)N2S(=O)(=O)c1cccc(C(F)(F)F)c1 (centres unmarked) [TCMDC-134266] | 7.024
68 | Cn1nc(-c2cccc(CNCc3ccccc3)c2)c2cnc(NC3CCCC3)nc21 [TCMDC-134839] | -3.994
